PubChem BioAssay (EPA / NIEHS)
The source made the active and inactive calls. The calls were made as follows: active = hit-call score of the fitted dose curve at least 0.9, where 1 is the maximum; inactive = score below 0.9.

Experiments:
Conditions in all cases: mRNA level, 48 h; actives raise or lower the signal
[1] = read-out: Alpha-fetoprotein (AFP) gene, AFP (gene 174); assay: LTEA_HepaRG_AFP: Life Technologies and Expression Analysis (LTEA) Assay for Alpha-fetoprotein (AFP) gene using HepaRG (AID 2283472)
How it was run: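 Differentiated human HepaRG cells exposed 48 h in serum-free induction medium, 8-point half-log series from 100 uM in 0.5% DMSO, duplicate. AFP mRNA by qRT-PCR, normalized to ACTB, GAPDH, POLR2A; bidirectional fit vs DMSO.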

[2] = read-out: BCL2L11 (gene 10018); assay: LTEA_HepaRG_BCL2L11: Life Technologies and Expression Analysis (LTEA) Assay for Bcl-2 (BCL2L11) gene using HepaRG (AID 2283473)
How it was run: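 BCL2L11 transcript levels are measured by Fluidigm qRT-PCR, normalized to three housekeeping genes. HepaRG cultures were plated 48 h, then treated 48 h with test chemical (top 100 uM, half-log, 0.5% DMSO vehicle); curves were fitted bidirectionally against DMSO.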

[3] = read-out: Apolipoprotein A-V (APOA5) gene, APOA5 (gene 116519); assay: LTEA_HepaRG_APOA5: Life Technologies and Expression Analysis (LTEA) Assay for Apolipoprotein A-V (APOA5) gene using HepaRG (AID 2283474)
How it was run: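 APOA5 transcript levels were quantified by qRT-PCR, normalized to three housekeeping genes, after 48 h chemical treatment of HepaRG cells (8 points, 100 uM maximum, half-log steps, 0.5% DMSO). Curves fitted in both directions against vehicle.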

[4] = read-out: Apoptosis regulator Bcl-2 (Homo sapiens) (UniProt P10415); assay: LTEA_HepaRG_BCL2: Life Technologies and Expression Analysis (LTEA) Assay for Bcl-2 gene using HepaRG (AID 2283475)
How it was run: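 Differentiated human HepaRG cells in serum-free induction medium exposed 48 h, in duplicate, to 8-point half-log series from 100 uM in 0.5% DMSO. BCL2 mRNA by qRT-PCR (TaqMan/Fluidigm), normalized to ACTB, GAPDH, POLR2A; bidirectional fit against DMSO.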

[5] = read-out: Bcl-2 (BID) gene, BID (gene 637); assay: LTEA_HepaRG_BID: Life Technologies and Expression Analysis (LTEA) Assay for Bcl-2 (BID) gene using HepaRG (AID 2283476)
How it was run: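 Gene expression by qRT-PCR in HepaRG cells after 48 h exposure, duplicate wells, eight half-log concentrations topping at 100 uM in 0.5% DMSO. Normalized to ACTB, GAPDH, POLR2A; bidirectional fitting relative to DMSO.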

[6] = read-out: Caspase-3 (Homo sapiens) (UniProt P42574); assay: LTEA_HepaRG_CASP3: Life Technologies and Expression Analysis (LTEA) Assay for cysteine-aspartic acid protease (CASP3) using HepaRG (AID 2283477)
How it was run: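 Expression of CASP3 was quantified by TaqMan qRT-PCR against three housekeeping genes (ACTB, GAPDH, POLR2A), bidirectionally versus 0.5% DMSO. HepaRG cultures received compounds in duplicate, top 100 uM with half-log steps, for 48 h in serum-free induction medium.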

[7] = read-out: Cytochrome P450 (CYP24A1), CYP24A1 (gene 1591); assay: LTEA_HepaRG_CYP24A1: Life Technologies and Expression Analysis (LTEA) Assay for Cytochrome P450 (CYP24A1) using HepaRG (AID 2283478)
How it was run: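 mRNA of CYP24A1 quantified by TaqMan qRT-PCR (ACTB/GAPDH/POLR2A normalization) after 48 h chemical exposure of HepaRG cells, top concentration 100 uM, half-log steps, 0.5% DMSO vehicle, duplicates. Curves fitted bidirectionally against DMSO baseline.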

[8] = read-out: Cytochrome P450 (CYP1A2), CYP1A2 (gene 1544); assay: LTEA_HepaRG_CYP1A2: Life Technologies and Expression Analysis (LTEA) Assay for Cytochrome P450 (CYP1A2) using HepaRG (AID 2283479)
How it was run: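 CYP1A2 transcript measured by TaqMan qRT-PCR against three housekeeping genes after 48-hour chemical exposure of HepaRG cells. Eight-point half-log series topping at 100 uM in 0.5% DMSO, duplicates; gain or loss fitted relative to vehicle.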

[9] = read-out: cysteine-aspartic acid protease (CASP8), CASP8 (gene 841); assay: LTEA_HepaRG_CASP8: Life Technologies and Expression Analysis (LTEA) Assay for cysteine-aspartic acid protease (CASP8) using HepaRG (AID 2283480)
How it was run: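 Differentiated human HepaRG cells, plated 48 h then switched to serum-free induction medium, were exposed in duplicate for 48 h to 8 half-log concentrations up to 100 uM in 0.5% DMSO. CASP8 mRNA was quantified by qRT-PCR, normalized to ACTB/GAPDH/POLR2A.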

[10] = read-out: Cytochrome P450 (CYP2B6), CYP2B6 (gene 1555); assay: LTEA_HepaRG_CYP2B6: Life Technologies and Expression Analysis (LTEA) Assay for Cytochrome P450 (CYP2B6) using HepaRG (AID 2283481)
How it was run: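 CYP2B6 transcript level quantified by qRT-PCR against three housekeeping genes, fitted bidirectionally relative to DMSO. HepaRG cultures received chemicals for 48 h, 8-point half-log series from 100 uM in 0.5% DMSO, duplicate wells, serum-free induction medium.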

[11] = read-out: Cytochrome P450 2C19 (Homo sapiens) (UniProt P33261); assay: LTEA_HepaRG_CYP2C19: Life Technologies and Expression Analysis (LTEA) Assay for CYP2C19 using HepaRG (AID 2283482)
How it was run: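 CYP2C19 transcript levels by qRT-PCR, normalized to three housekeeping genes, in HepaRG cells after 48 h chemical exposure. Eight-point half-log series topping at 100 uM, 0.5% DMSO vehicle. Increases and decreases both fitted against DMSO.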

[12] = read-out: CYP2C8 (gene 1558); assay: LTEA_HepaRG_CYP2C8: Life Technologies and Expression Analysis (LTEA) Assay for CYP2C8 using HepaRG (AID 2283483)
How it was run: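 Differentiated human HepaRG cells were exposed for 48 h in serum-free induction medium to eight half-log concentrations up to 100 uM in 0.5% DMSO, in duplicate. CYP2C8 mRNA was measured by TaqMan qRT-PCR, normalized to ACTB, GAPDH and POLR2A, and fitted bidirectionally against DMSO.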

[13] = read-out: CYP2C9 (gene 1559); assay: LTEA_HepaRG_CYP2C9: Life Technologies and Expression Analysis (LTEA) Assay for CYP2C9 using HepaRG (AID 2283484)
How it was run: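 Differentiated human HepaRG cells were exposed 48 h in serum-free induction medium to eight half-log concentrations up to 100 uM in 0.5% DMSO. CYP2C9 mRNA was measured by qRT-PCR, normalized to ACTB, GAPDH and POLR2A, and fitted bidirectionally against DMSO.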

[14] = read-out: CYP4A11 (gene 1579); assay: LTEA_HepaRG_CYP4A11: Life Technologies and Expression Analysis (LTEA) Assay for CYP4A11 using HepaRG (AID 2283486)
How it was run: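 Readout is CYP4A11 transcript level by qRT-PCR, normalized to three housekeeping genes and fitted bidirectionally against 0.5% DMSO. Human HepaRG cells were treated 48 h, in duplicate, with an 8-point half-log series topping at 100 uM.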

[15] = read-out: DNA damage-inducible transcript 3 (DDIT3), DDIT3 (gene 1649); assay: LTEA_HepaRG_DDIT3: Life Technologies and Expression Analysis (LTEA) Assay for DNA damage-inducible transcript 3 (DDIT3) using HepaRG (AID 2283488)
How it was run: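 HepaRG cells, 48 h after plating, exposed 48 h in serum-free induction medium to 8 half-log concentrations up to 100 uM in 0.5% DMSO, in duplicate. DDIT3 mRNA measured by TaqMan qRT-PCR, normalized to ACTB, GAPDH and POLR2A. Fitted bidirectionally against DMSO.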

[16] = read-out: Pro-epidermal growth factor (Homo sapiens) (UniProt P01133); assay: LTEA_HepaRG_EGF: Life Technologies and Expression Analysis (LTEA) Assay for Epidermal growth factor (EGF) using HepaRG (AID 2283489)
How it was run: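 EGF transcript measured by Fluidigm TaqMan qRT-PCR with three housekeeping genes for normalization, 48 h after dosing HepaRG cultures in duplicate (top 100 uM, half-log steps, 0.5% DMSO vehicle). Gain or loss relative to DMSO fitted.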

[17] = read-out: Early growth response protein 1 (EGR1) transcription factor, EGR1 (gene 1958); assay: LTEA_HepaRG_EGR1: Life Technologies and Expression Analysis (LTEA) Assay for Early growth response protein 1 (EGR1) transcription factor using HepaRG (AID 2283490)
How it was run: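 Differentiated human HepaRG cells in serum-free induction medium were exposed in duplicate for 48 h to eight concentrations (top 100 uM, half-log steps) in 0.5% DMSO. EGR1 mRNA was quantified by qRT-PCR, normalized to ACTB, GAPDH and POLR2A, and fitted bidirectionally versus DMSO.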

[18] = read-out: Ezrin (EZR), EZR (gene 7430); assay: LTEA_HepaRG_EZR: Life Technologies and Expression Analysis (LTEA) Assay for Ezrin (EZR) using HepaRG (AID 2283491)
How it was run: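 HepaRG, 48 h chemical exposure, 8-pt half-log series from 100 uM, 0.5% DMSO vehicle, duplicates. Read-out: EZR mRNA by TaqMan qRT-PCR (Fluidigm array), housekeeping-normalized; bidirectional curve fit vs DMSO baseline.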

Measured: AC50

Chain of Cytochrome P450 2C19 (Homo sapiens) (P33261 whole entry, looked up): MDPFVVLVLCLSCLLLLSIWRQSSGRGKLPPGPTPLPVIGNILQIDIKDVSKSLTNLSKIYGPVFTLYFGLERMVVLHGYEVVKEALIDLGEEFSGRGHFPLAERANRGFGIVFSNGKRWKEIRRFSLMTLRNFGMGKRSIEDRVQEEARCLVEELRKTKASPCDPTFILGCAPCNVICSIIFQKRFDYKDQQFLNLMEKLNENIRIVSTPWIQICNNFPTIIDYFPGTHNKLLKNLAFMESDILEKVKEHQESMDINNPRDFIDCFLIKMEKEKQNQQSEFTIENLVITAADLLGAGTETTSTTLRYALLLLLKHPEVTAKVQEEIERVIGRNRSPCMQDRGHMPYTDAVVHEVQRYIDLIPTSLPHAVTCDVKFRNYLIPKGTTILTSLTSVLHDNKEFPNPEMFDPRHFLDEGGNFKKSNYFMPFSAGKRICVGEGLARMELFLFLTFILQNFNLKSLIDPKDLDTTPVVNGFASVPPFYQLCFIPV
Chain of Caspase-3 (Homo sapiens) (P42574 whole entry, looked up): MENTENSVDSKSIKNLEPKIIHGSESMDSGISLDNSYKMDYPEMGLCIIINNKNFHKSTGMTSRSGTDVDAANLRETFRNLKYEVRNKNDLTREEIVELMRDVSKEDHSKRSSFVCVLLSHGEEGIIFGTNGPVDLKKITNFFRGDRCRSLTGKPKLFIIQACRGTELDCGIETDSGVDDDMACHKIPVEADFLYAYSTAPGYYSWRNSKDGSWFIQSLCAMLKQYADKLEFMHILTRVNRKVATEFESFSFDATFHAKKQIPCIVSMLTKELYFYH
Chain of Apoptosis regulator Bcl-2 (Homo sapiens) (P10415 whole entry, looked up): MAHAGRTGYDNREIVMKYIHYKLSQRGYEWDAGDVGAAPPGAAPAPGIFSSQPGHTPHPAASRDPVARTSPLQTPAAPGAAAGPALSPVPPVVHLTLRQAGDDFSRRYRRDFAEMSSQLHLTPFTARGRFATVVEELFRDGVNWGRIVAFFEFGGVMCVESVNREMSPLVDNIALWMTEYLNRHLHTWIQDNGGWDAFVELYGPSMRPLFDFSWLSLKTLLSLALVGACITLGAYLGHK

O=C(O)Cn1c(=O)n(Cc2ccc(Br)cc2F)c(=O)c2ccc(Cl)cc21
active: [10] 32.7 µM | [11] 13 µM | [12] 17 µM
not listed: [18]
inactive: all other assays above

CC(=O)N1CCN(c2ccc(OC[C@H]3CO[C@](Cn4ccnc4)(c4ccc(Cl)cc4Cl)O3)cc2)CC1
inactive: [2] | [5] | [6]
active: [1] 19.1 µM | [3] 17.8 µM | [4] 11.5 µM | [8] 26 µM | [9] 82.8 µM | [10] 12.7 µM | [12] 22.9 µM | [13] 12.7 µM | [14] 12.4 µM | [15] 12.9 µM | [17] 38.4 µM

O=C(Nc1ccc(Cl)cc1)Nc1ccc(Cl)c(Cl)c1
active: [3] 21.4 µM | [4] 11.9 µM | [6] 13.3 µM | [8] 11.8 µM | [10] 19.2 µM | [11] 22.6 µM | [12] 87.1 µM | [13] 16.9 µM | [14] 28.7 µM | [15] 26.6 µM | [17] 12.6 µM
inactive: [1] | [2] | [5] | [7] | [9] | [18]

CCCC(=O)OCCC(C)C
active: [8] 50 µM
not listed: [18]
inactive: all other assays above

OC12N=C(c3ccccc3)SC1Cc1cc(Cl)ccc12 (centres undefined)
active: [1] 36.4 µM | [2] 2.86 µM | [3] 25.2 µM | [4] 20.3 µM | [8] 1.25 µM | [10] 11.6 µM | [11] 80.4 µM | [12] 39.6 µM | [13] 37.7 µM | [14] 49 µM | [15] 2.33 µM
inactive: [5] | [6] | [7] | [9] | [16] | [17] | [18]

CC/C(=C(/CC)c1ccc(O)cc1)c1ccc(O)cc1
inactive: [1] | [4] | [5] | [7] | [12]
active: [2] 88.8 µM | [3] 50 µM | [6] 93 µM | [9] 93.2 µM | [10] 82.4 µM | [14] 83.4 µM | [15] 67.6 µM | [17] 77.4 µM

CCCCCCCC[Si](OCC)(OCC)OCC
inactive: all assays above
